# Laboratory results from the supplement of paper PMC10338343.
# ± gives the standard deviation. Whole data set: some 8,200 sequences, median “pre-steady-state target cleavage rate” near 0.024, cut for the highest 2% near 1.3. The list comes from a sample in which the highest values are over-represented; it also holds similar and randomly drawn sequences.
# Test system: MIWI (PIWIL1) piRISC loaded with L1MC piRNA (30 nt)
# Assay: pre-steady-state target cleavage rate (min^-1); MIWI and MILI are mouse PIWI proteins and EfPiwi is from a freshwater sponge; tags in brackets are library labels; higher = faster piRNA-guided slicing of the target
# Settings: guide: L1MC piRNA 5'p-UAACUAAAUACUAUGCAAGCUGUAGGUCCU
# Method: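 Cleave-'n-Seq: a library of target RNAs (target site embedded in constant flanks, ACAGCATTCCGCGTTAGTGATATCCG... 5' flank; DNA-blocked outside the site) at 0.1 nM was incubated with 1 nM active mouse MILI or MIWI piRISC (synthetic 5'-monophosphorylated piRNA guide) with or without 500 nM mouse GTSF1 at 33 °C for 1 min to 16 h. Uncleaved targets were sequenced and normalised to non-target controls, and the pooled three trials were fitted to a burst-and-steady-state model to give the pre-steady-state cleavage rate (min^-1; k3 is constrained to at most 1e-4). Sequence is the target site only; target names encode pairing extent (gX:gY) and contiguous / 1-mismatch / 2-mismatch / bulge geometry. Fits with R² ≤ 0 are excluded.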
# [1] = auxiliary factor: 500 nM mouse GTSF1
# [2] = auxiliary factor: none (no GTSF1)
sequence,measurement,setting,value
UCCACCUACAACUUGCAUAGUAUUUAGUUA,pre-steady-state target cleavage rate,[1],0.869 ± 0.025
same,pre-steady-state target cleavage rate,[2],0.0505 ± 0.0067
UCCUGCUACAGCUUGCUUAGUAUUUAGUAA,pre-steady-state target cleavage rate,[1],0.279 ± 0.023
same,pre-steady-state target cleavage rate,[2],0.0083 ± 0.002
UCCUGGAUGAGCUUGCUAUGUAUUUAGUUA,pre-steady-state target cleavage rate,[1],0.00494 ± 0.0027
same,pre-steady-state target cleavage rate,[2],0.00308 ± 0.0029
UCCUGGAAGAGCUUGCAUAGUAUUUACAAA,pre-steady-state target cleavage rate,[1],0.0945 ± 0.02
UCCUGGAUCAGCUUGCAUAGUAUUUAGUUU [g2:g22:cont:t1U],pre-steady-state target cleavage rate,[1],1.54 ± 0.089
same,pre-steady-state target cleavage rate,[2],0.0667 ± 0.016
UCCUGGAUGAGCAUGGAUAGUAUUUAGUUA,pre-steady-state target cleavage rate,[1],0.475 ± 0.042
same,pre-steady-state target cleavage rate,[2],0.0081 ± 0.0031
UGCACCUACACCUUGCAUAGUAUUUAGUUA,pre-steady-state target cleavage rate,[1],0.967 ± 0.059
same,pre-steady-state target cleavage rate,[2],0.0415 ± 0.0067
UGGACAUACAGCUUGCAUAGUAUUUAGUUA,pre-steady-state target cleavage rate,[1],1.23 ± 0.05
same,pre-steady-state target cleavage rate,[2],0.0916 ± 0.014
AGGACGUACAGCUUGCUUAGUAUUUAGUUA,pre-steady-state target cleavage rate,[1],1.31 ± 0.055
same,pre-steady-state target cleavage rate,[2],0.0487 ± 0.0095
UGAACCUACAGCUUGCAUAGUAUUUAGUUA,pre-steady-state target cleavage rate,[1],1.63 ± 0.068
same,pre-steady-state target cleavage rate,[2],0.0751 ± 0.015
UCGACCUACACUUGCAUAGUAUUUAGUUA,pre-steady-state target cleavage rate,[1],1.09 ± 0.045
same,pre-steady-state target cleavage rate,[2],0.0331 ± 0.0076
UCCUGCAUGAGCUUGCAUAGUAUUUAGUUA,pre-steady-state target cleavage rate,[1],0.92 ± 0.051
same,pre-steady-state target cleavage rate,[2],0.0506 ± 0.01
UCCACCUACAGCUUGCAUAGUUUUUACUUA,pre-steady-state target cleavage rate,[1],0.173 ± 0.03
same,pre-steady-state target cleavage rate,[2],0.0106 ± 0.0026
AGGACCUACAGGUAGCAUAGUAUUUAGUUA,pre-steady-state target cleavage rate,[1],1.04 ± 0.054
same,pre-steady-state target cleavage rate,[2],0.00995 ± 0.0022
UCCAGCCUACAGCUUGCAUAGUAUUUAGUUA,pre-steady-state target cleavage rate,[1],1.32 ± 0.062
same,pre-steady-state target cleavage rate,[2],0.0623 ± 0.0092
UCCACCUACAGCUUGCAAAGUAUUUAGUUA,pre-steady-state target cleavage rate,[1],0.937 ± 0.044
same,pre-steady-state target cleavage rate,[2],0.0318 ± 0.0069
UCCUGCUACAGCUUGCUUAGUAUAUAGUUA,pre-steady-state target cleavage rate,[1],0.404 ± 0.038
same,pre-steady-state target cleavage rate,[2],0.0128 ± 0.0044
UCCUGCUACAGCCUGCAUAGUAUUUAGUUA,pre-steady-state target cleavage rate,[1],0.976 ± 0.05
same,pre-steady-state target cleavage rate,[2],0.0598 ± 0.011
UCGACCUACAGCUUGCAUAGUAAUAAGUUA,pre-steady-state target cleavage rate,[1],0.444 ± 0.047
UCCUGGAUGUGCUUGCAUAGUAUUUUGUAA,pre-steady-state target cleavage rate,[1],0.0569 ± 0.016
same,pre-steady-state target cleavage rate,[2],0.00775 ± 0.0023
UCGACCUACAGCUUGCAUAGUAUUUAGUUG [g2:g28:cont:t1G],pre-steady-state target cleavage rate,[1],0.569 ± 0.04
same,pre-steady-state target cleavage rate,[2],0.0703 ± 0.013
AGCACCUACAGCUUGCAUAGUAUUUAGUAA,pre-steady-state target cleavage rate,[1],0.974 ± 0.12
same,pre-steady-state target cleavage rate,[2],0.197 ± 0.062
AGGUGCUACAGCUUGCAUAGUAUUUAGUUA,pre-steady-state target cleavage rate,[1],1.23 ± 0.064
same,pre-steady-state target cleavage rate,[2],0.0832 ± 0.016
UGGACCUACAGCUUUGCAUAGUAUUUAGUUA,pre-steady-state target cleavage rate,[1],1.43 ± 0.11
same,pre-steady-state target cleavage rate,[2],0.0449 ± 0.011
UCCUCGAACAGCUUGCAUAGUAUUUAGUAA,pre-steady-state target cleavage rate,[1],0.982 ± 0.042
same,pre-steady-state target cleavage rate,[2],0.0424 ± 0.008
UCCUGCUACAGCUUGCAUAGUAUUUAGUUG [g2:g25:cont:t1G],pre-steady-state target cleavage rate,[1],0.229 ± 0.019
same,pre-steady-state target cleavage rate,[2],0.0367 ± 0.0072
AGGACCUACAGCUUGCAUAGUUUUUAGAUA,pre-steady-state target cleavage rate,[1],0.259 ± 0.034
same,pre-steady-state target cleavage rate,[2],0.0189 ± 0.0055
UCCUGCACAGCUUGCAUAGUAUUUAGUUA,pre-steady-state target cleavage rate,[1],1.34 ± 0.073
same,pre-steady-state target cleavage rate,[2],0.0804 ± 0.018
UCCUGGAUGUCGAACGUAAGUAUUUAUUA,pre-steady-state target cleavage rate,[1],< 0.0001
same,pre-steady-state target cleavage rate,[2],< 0.0001
UCCUCCUACAGCUUGCUUAGUAUUUAGUUA,pre-steady-state target cleavage rate,[1],1.28 ± 0.06
same,pre-steady-state target cleavage rate,[2],0.0241 ± 0.0053
UCCUGCUACAACUUGCAUAGUAUUUAGUUA,pre-steady-state target cleavage rate,[1],0.679 ± 0.044
same,pre-steady-state target cleavage rate,[2],0.0522 ± 0.0072
UCCUGCUACAGCUUGCAUAGUAUUUAGUUA [g2:g25:cont:t1A],pre-steady-state target cleavage rate,[1],0.864 ± 0.042
same,pre-steady-state target cleavage rate,[2],0.0585 ± 0.01
AGGACCAUACAGCUUGCAUAGUAUUUAGUUA,pre-steady-state target cleavage rate,[1],1.06 ± 0.051
same,pre-steady-state target cleavage rate,[2],0.0829 ± 0.013
UCCUCCUACAGCUUGCAUAGUAAAAAGUUA,pre-steady-state target cleavage rate,[1],0.231 ± 0.023
UGGACCUACAGGUUGGAUAGUAUUUAGUUA,pre-steady-state target cleavage rate,[1],1.33 ± 0.091
same,pre-steady-state target cleavage rate,[2],0.0484 ± 0.0079
UCCUGGAUGUGCUAGCAUAGUAUAUAGUUA,pre-steady-state target cleavage rate,[1],0.0106 ± 0.0042
UCCUGGAUGAGCUUGCAUAGUAUUAAGUAA,pre-steady-state target cleavage rate,[1],0.197 ± 0.036
same,pre-steady-state target cleavage rate,[2],0.0178 ± 0.0055
UCCUGGUACAGCUAGGAUAGUAUUUAGUUA,pre-steady-state target cleavage rate,[1],0.611 ± 0.084
same,pre-steady-state target cleavage rate,[2],0.00486 ± 0.002
UCGACCUACAGCAUGGAUAGUAUUUAGUUA,pre-steady-state target cleavage rate,[1],1.59 ± 0.076
same,pre-steady-state target cleavage rate,[2],0.0294 ± 0.005
AGGACCUAGAGCUUGCAUAGUAAUUAGUUA,pre-steady-state target cleavage rate,[1],0.747 ± 0.047
same,pre-steady-state target cleavage rate,[2],0.0277 ± 0.0076
UGGACGUACAGCUUGCAUAGUAUUAAGUUA,pre-steady-state target cleavage rate,[1],0.721 ± 0.069
same,pre-steady-state target cleavage rate,[2],0.0383 ± 0.0073
UGGACCUUCUGCUUGCAUAGUAUUUAGUUA,pre-steady-state target cleavage rate,[1],1.3 ± 0.066
same,pre-steady-state target cleavage rate,[2],0.0534 ± 0.0096
UCGACCUACAGCUUGCAUAGUUAUUACAAA,pre-steady-state target cleavage rate,[1],0.115 ± 0.035
UCCUGGAACACCUUGCUUAGUAUUUAGUUA,pre-steady-state target cleavage rate,[1],0.239 ± 0.032
same,pre-steady-state target cleavage rate,[2],0.00546 ± 0.0019
UCCACCUUCAGCUUGCAUAGUAUUUAGUUA,pre-steady-state target cleavage rate,[1],0.933 ± 0.045
same,pre-steady-state target cleavage rate,[2],0.0531 ± 0.0087
UCCUGCUACAGCUUGCGUAGUAUUUAGUUA,pre-steady-state target cleavage rate,[1],0.806 ± 0.044
same,pre-steady-state target cleavage rate,[2],0.0172 ± 0.0034
UCCUGGAUCAGGUAGCAUAGUAUUUAGUUA,pre-steady-state target cleavage rate,[1],0.0152 ± 0.0033
same,pre-steady-state target cleavage rate,[2],0.00289 ± 0.0022
UCGACCUCACAGCUUGCAUAGUAUUUAGUUA,pre-steady-state target cleavage rate,[1],1.38 ± 0.05
same,pre-steady-state target cleavage rate,[2],0.0855 ± 0.017
UCGACCUACAGCUUGCAUAGUAUAUUAGUUA,pre-steady-state target cleavage rate,[1],1.25 ± 0.049
same,pre-steady-state target cleavage rate,[2],0.0248 ± 0.0063
UCGACCUACAGCUUGCAUAGAUUUUAGUAA,pre-steady-state target cleavage rate,[1],0.124 ± 0.023
UGGAGCUACAGCAUGCAUAGUAUUUAGUUA,pre-steady-state target cleavage rate,[1],1.14 ± 0.042
same,pre-steady-state target cleavage rate,[2],0.0429 ± 0.0078
UCGACCUACAGCUUUGCAUAGUAUUUAGUUA,pre-steady-state target cleavage rate,[1],1.4 ± 0.061
same,pre-steady-state target cleavage rate,[2],0.0371 ± 0.0078
AGGACCUACAGCUUGCUUAGUAUUUAGAAA,pre-steady-state target cleavage rate,[1],0.486 ± 0.063
same,pre-steady-state target cleavage rate,[2],0.00737 ± 0.0028
AGAACCUACAGCUUGCAUAGUAUUUAGUUA,pre-steady-state target cleavage rate,[1],1.43 ± 0.047
same,pre-steady-state target cleavage rate,[2],0.0851 ± 0.013
UCCUGGAUGAGCUUGCAUAGUAAUUAGAAA,pre-steady-state target cleavage rate,[1],0.0194 ± 0.0086
UCCUGCGUACAGCUUGCAUAGUAUUUAGUUA,pre-steady-state target cleavage rate,[1],1.33 ± 0.062
same,pre-steady-state target cleavage rate,[2],0.0785 ± 0.016
UCCUCCAACAGCUUGCAUAGUAUUUAGUUA,pre-steady-state target cleavage rate,[1],1.37 ± 0.041
same,pre-steady-state target cleavage rate,[2],0.0735 ± 0.013
UCCUGGAAGAGCUUCCAUAGUAUUUAGUUA,pre-steady-state target cleavage rate,[1],0.255 ± 0.058
UCCUCCUACAGCUUGCAUAGUAUUUAGUUU [g2:g26:cont:t1U],pre-steady-state target cleavage rate,[1],1.29 ± 0.04
same,pre-steady-state target cleavage rate,[2],0.0826 ± 0.02
UGGACCUACAGCUAUGCAUAGUAUUUAGUUA,pre-steady-state target cleavage rate,[1],1.24 ± 0.11
same,pre-steady-state target cleavage rate,[2],0.0371 ± 0.0083
AGGACCUACAGCCUUGCAUAGUAUUUAGUUA,pre-steady-state target cleavage rate,[1],1.23 ± 0.069
same,pre-steady-state target cleavage rate,[2],0.0878 ± 0.019
UCCACCUACAGCUACGAUAGUAUUUAGUUA,pre-steady-state target cleavage rate,[1],0.121 ± 0.016
UCCUGGAACAGCUUCAUAGUAUUUAGUUA,pre-steady-state target cleavage rate,[1],0.95 ± 0.051
same,pre-steady-state target cleavage rate,[2],0.00772 ± 0.0027
